The values that follow come from PubChem BioAssay (NCATS).

Structures are written as SMILES. Records with an inconclusive call do not appear. The source made the active and inactive calls. Calls follow the shape of the dose curve; as a rule, active = well fitted inhibition curve with a large enough effect; inconclusive = small, poorly fitted or top-dose-only effect; inactive = flat fitted curve, though single readings scatter.
% is scaled to controls: 0 for no effect and ±100 for the full control effect.

The subject of the test is NIH3T3. The test is described as follows: Cytotoxic Profiling of Annotated Libraries Using Quantitative High-Throughput Screening (AID 1296008). Also: nearly all actives have a fitted effect of over 60% in size. The note with it: Five cell lines viability, CellTiter-Glo ATP luminescence, 48-72 h; max response: active compounds read low. In a few lines: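 Cytotoxicity was measured as CellTiter-Glo ATP luminescence, read after 10 min at room temperature. Compound treatment of the cells lasted 48 or 72 hr at 37 degrees Celsius in a qHTS format.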
On to `OCC1OC(Oc2cc(O)cc(/C=C/c3ccc(OC4OC(CO)C(O)C(O)C4O)cc3O)c2)C(O)C(O)C1O` (stereo unspecified), for which the max response is 0.921% (inactive). On the same count and under the same terms, then `C[C@@H]1O[C@@H](O[C@H]2[C@H](O[C@H]3[C@H](O[C@H]4CC[C@@]5(C)C(CC[C@]6(C)C5CC=C5[C@@H]7CC(C)(C)CC(=O)[C@]7(C)CC[C@]56C)[C@@]4(C)CO)O[C@H](C(=O)O)[C@@H](O)[C@@H]3O)O[C@H](CO)[C@H](O)[C@@H]2O)[C@H](O)[C@H](O)[C@H]1O` (stereo partly specified), with 0.221% (inactive); and `CC(O)C/C=C/C=C/C(=O)OC1C=C2COC(=O)C2(O)C2(C)CCCC(C)(C)C12` (stereo unspecified), with -2.82% (inactive); and `C[C@@H]1O[C@@H](O[C@H]2[C@H](O)[C@@H](O[C@@H]3O[C@H](CO)[C@H](O)[C@H](O)[C@H]3O)[C@H](O[C@H]3CC[C@@]4(C)C(CC[C@]5(C)C4CC=C4[C@@H]6CC(C)(C)CC[C@]6(C(=O)O[C@@H]6O[C@H](CO)[C@@H](O)[C@H](O)[C@H]6O)CC[C@]45C)C3(C)C)O[C@@H]2C(=O)O)[C@H](O)[C@H](O)[C@H]1O` (stereo partly specified), with -6.48% (inactive). Still for that read-out and setting: the value for `COc1ccnc(CCc2nc3ncccc3[nH]2)c1` was 3.19% (inactive).

Consider `CC(=O)O[C@@H]1[C@H](O[C@@H]2OC[C@](O)(CO)[C@H]2O)[C@@H](O[C@@H]2O[C@@H](C)[C@H](O)[C@@H](O[C@@H]3O[C@H](CO)[C@@H](O)[C@H](O)[C@H]3O)[C@H]2O)[C@H](OC(=O)[C@]23CCC(C)(C)C[C@H]2C2=CCC4[C@@]5(C)C[C@H](O)[C@H](O[C@@H]6O[C@H](C(=O)O)[C@@H](O)[C@H](O)[C@H]6O)[C@@](C)(C(=O)O)C5CC[C@@]4(C)[C@]2(C)CC3)O[C@@H]1C` (stereo partly specified), for which the result was inactive. In the case of `CC(C)CC(=O)O[C@@H]1O[C@H](CO)[C@@H](O[C@H]2O[C@H](C)[C@@H](N[C@H]3C=C(CO)[C@@H](O[C@H]4O[C@H](CO)[C@@H](O[C@H]5O[C@H](CO)[C@@H](O[C@H]6O[C@H](CO)[C@@H](O)[C@H](O)[C@H]6O)[C@H](O)[C@H]5O)[C@H](O)[C@H]4O)[C@H](O)[C@H]3O)[C@H](O)[C@H]2O)[C@H](O)[C@H]1O`, the max response was -2.08% (inactive).

In the case of `NC[C@H]1CCC[C@@H](CNC(=O)[C@@H](Cc2c[nH]c3ccccc23)NC(=O)N2CCC3(C=Cc4ccccc43)CC2)C1`, the max response was -1.79% (inactive). For `CC1CCC2(C)CCC3(C)C(=CCC4C5(C)CCC(O)C(C)(C(=O)O)C5CCC43C)C2C1C` (stereo unspecified), the max response was 4.66% (inactive). Same read-out and setting: then `C[C@@H]1O[C@@H](O[C@H]2[C@@H]3C=CO[C@@H](O[C@@H]4O[C@H](CO)[C@@H](O)[C@H](O)[C@H]4O)[C@@H]3[C@@]3(CO)O[C@@H]23)[C@H](O)[C@H](O)[C@H]1OC(=O)/C=C/c1ccc(O)cc1`, with -3.44% (inactive); and `CC(CC12CCCN1C(=O)C1CCCN1C2=O)OC(N)=O` (stereo unspecified), with 4.31% (inactive). On the same count and under the same terms, then `CC/C=C\C(O)C(O)C1=C(C)C(=O)C2(O1)C(=O)NC(OC)(C(=O)c1ccccc1)C2O` (stereo unspecified), with -1.62% (inactive); and `COc1c2cc(c(O)c1OC)CCCCC(O)CCc1ccc(O)c-2c1` (stereo unspecified), with -4.18% (inactive). Same read-out and setting: the value for `CC1CC(=O)[C@]2(O)C(C(=O)OCCc3ccc(O)cc3)=CO[C@@H](O[C@@H]3O[C@H](CO)[C@@H](O)[C@H](O)[C@H]3O)[C@H]12` (stereo partly specified) was -59.3% (inactive). With `COC(=O)C1=CO[C@@H](O[C@@H]2O[C@H](CO)[C@@H](O)[C@H](O)[C@H]2O)C2C1CC(O)C2C` (stereo partly specified), the max response was -5.32% (inactive).

With `CC(=O)OC[C@]12[C@H](OC(C)=O)[C@H](OC(=O)c3ccccc3)[C@@H]3[C@@H](OC(C)=O)[C@]1(OC3(C)C)[C@H](C)C[C@H](OC(=O)c1ccccc1)[C@@H]2OC(=O)c1ccccc1`, the max response is -7.63% (inactive).

For the compound `C[C@]1(C2CCCC2)Cc2cc(OCC(=O)O)c(Cl)c(Cl)c2C1=O`, the max response was 4.03% (inactive). On the same count and under the same terms, the value for `CC(NC(=O)c1ccccc1N)C(=O)O` (stereo unspecified) was 0.106% (inactive); that for `O=C(Nc1ccn(Cc2c(F)cccc2C(F)(F)F)n1)c1c(F)cccc1F` was 2.19% (inactive); that for `O=C(OC(C(F)(F)F)C(F)(F)F)N1CCN(Cc2cccc(Oc3ccccc3)c2)CC1` was 4.82% (inactive).

For the compound `C[C@H]1CC[C@@]2(OC1)O[C@H]1CC3C4CC[C@H]5C[C@@H](O)CC[C@]5(C)C4CC(=O)[C@]3(C)[C@H]1[C@@H]2C` (stereo partly specified), the max response is 3.42% (inactive).
